Experimental data taken from PubChem BioAssay (NCI).
The panel holds about 83,000 compounds, 20% with a hit somewhere; the sample as a whole holds those more often.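 A percent growth of 40 corresponds to 60% growth inhibition; 0 means no net growth; -100 means all cells died. Active threshold: below 10.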 The source made the active and inactive calls.

What was measured:
Assay in all cases: NCI-60 one-dose screen, 48 h (100 = growth as untreated, 0 = no growth, -100 = all killed)
Conditions in all cases: 10 µM unless noted
NCI-H23 lung = tested on: NCI-H23 lung
NCI-H226 lung = tested on: NCI-H226 lung
NCI-H322M lung = tested on: NCI-H322M lung
HOP-62 NSCLC = tested on: HOP-62 NSCLC
NCI-H460 lung = tested on: NCI-H460 lung
HOP-92 NSCLC = tested on: HOP-92 NSCLC
NCI-H522 lung = tested on: NCI-H522 lung
A549/ATCC NSCLC = tested on: A549/ATCC NSCLC
786-0 renal = tested on: 786-0 renal
COLO 205 colon = tested on: COLO 205 colon

Measured: growth

Cc1ccc(-c2nc3ccc(Cl)cn3c2NC2CCCCC2)o1
inactive: NCI-H23 lung 81.3% | NCI-H226 lung 84.5% | NCI-H322M lung 93.1% | HOP-62 NSCLC 87% | NCI-H460 lung 97.6% | HOP-92 NSCLC 73.1% | NCI-H522 lung 57.3% | A549/ATCC NSCLC 79.5% | 786-0 renal 87.8% | COLO 205 colon 79.6%

NC(=O)Nc1cc(-c2cccc(F)c2)sc1C(=O)N[C@H]1CCCNC1
active: NCI-H23 lung -15.3% | NCI-H226 lung 6.7% | NCI-H322M lung -17.8% | HOP-62 NSCLC -39.2% | NCI-H460 lung -21.6% | HOP-92 NSCLC -69.2% | NCI-H522 lung -19.2% | A549/ATCC NSCLC -35.4% | 786-0 renal -82.8% | COLO 205 colon -65.3%

CCOC(=O)C1=C(C)N=C2Sc3cc(OC(F)(F)F)ccc3N2[C@H]1c1ccccn1
inactive: NCI-H23 lung 48.8% | NCI-H226 lung 57.6% | NCI-H322M lung 50.2% | HOP-62 NSCLC 47.6% | NCI-H460 lung 15.2% | HOP-92 NSCLC 68% | NCI-H522 lung 48.5% | A549/ATCC NSCLC 30.1% | 786-0 renal 59.1% | COLO 205 colon 36.7%

COc1cnc2c(c1)C(=O)c1c-2n(CCCN2CCOCC2)c(=O)c2cc(Cl)ccc12
active: HOP-62 NSCLC 4.59% | NCI-H460 lung 3.15% | 786-0 renal -0.608% | COLO 205 colon 9.49%
inactive: NCI-H23 lung 20.6% | NCI-H226 lung 20.6% | NCI-H322M lung 31.3% | HOP-92 NSCLC 70.4% | NCI-H522 lung 24.3% | A549/ATCC NSCLC 34.9%

Brc1ccc([I+]c2ccc(Br)cc2)cc1
inactive: NCI-H226 lung 45.9% | NCI-H322M lung 48.1% | NCI-H460 lung 18.6% | A549/ATCC NSCLC 40.5% | 786-0 renal 27.7%
active: NCI-H23 lung -9.33% | HOP-62 NSCLC -83% | HOP-92 NSCLC -6.41% | NCI-H522 lung -35.7% | COLO 205 colon -28.7%

O=C1CC(c2ccc3c(c2)OCO3)c2ncn(-c3ccc(Cl)cc3)c2N1 (stereo not given)
inactive: NCI-H23 lung 41% | NCI-H226 lung 69.8% | NCI-H322M lung 51.9% | HOP-62 NSCLC 60.3% | NCI-H460 lung 14.3% | HOP-92 NSCLC 69.7% | A549/ATCC NSCLC 48.7% | 786-0 renal 38.4% | COLO 205 colon 99.5%
active: NCI-H522 lung -19.2%

Oc1ccc(C(c2ccc(O)cc2)C(Cl)(Cl)Cl)cc1
inactive: NCI-H23 lung 99.8% | NCI-H226 lung 104% | NCI-H322M lung 98.2% | HOP-62 NSCLC 107% | NCI-H460 lung 98.2% | HOP-92 NSCLC 56.1% | NCI-H522 lung 83.2% | A549/ATCC NSCLC 89.2% | 786-0 renal 102% | COLO 205 colon 104%

COc1ccc(-c2cnc(-c3ccc(Cl)cc3)[nH]2)cc1OC
inactive: NCI-H23 lung 99.2% | NCI-H226 lung 88.3% | NCI-H322M lung 120% | HOP-62 NSCLC 94.3% | NCI-H460 lung 100% | HOP-92 NSCLC 25.8% | NCI-H522 lung 105% | A549/ATCC NSCLC 105% | 786-0 renal 100% | COLO 205 colon 98.7%

Cc1cnc(Nc2ccc(OCCN3CCCC3)cc2)nc1Nc1cccc(S(=O)(=O)NC(C)(C)C)c1
active: NCI-H226 lung -61.9% | HOP-62 NSCLC -8.87% | HOP-92 NSCLC -72.1% | NCI-H522 lung -46.4% | A549/ATCC NSCLC -53.6% | 786-0 renal -84.8% | COLO 205 colon -67.6%
inactive: NCI-H23 lung 15.8% | NCI-H322M lung 28% | NCI-H460 lung 10.4%

Cc1ccccc1N1C(c2ccccc2)=NNC12C=CC(=O)C=C2Cl (stereo not given)
inactive: NCI-H23 lung 98.1% | NCI-H226 lung 115% | NCI-H322M lung 95.4% | HOP-62 NSCLC 98.3% | NCI-H460 lung 115% | HOP-92 NSCLC 114% | NCI-H522 lung 95.2% | A549/ATCC NSCLC 75.5% | 786-0 renal 106% | COLO 205 colon 99.3%

CC(C)(C)c1ccc(Cn2cc(CSc3nc4ccccc4s3)nn2)cc1
inactive: NCI-H23 lung 90.4% | NCI-H226 lung 83% | NCI-H322M lung 86.2% | HOP-62 NSCLC 87.6% | NCI-H460 lung 103% | HOP-92 NSCLC 80.6% | NCI-H522 lung 84.4% | A549/ATCC NSCLC 83.5% | 786-0 renal 96.2% | COLO 205 colon 102%

CCN1CCN(CCCN(C[C@H]2Cc3ccccc3CN2)[C@H]2CCCc3cccnc32)CC1
inactive: NCI-H23 lung 101% | NCI-H226 lung 83.7% | NCI-H322M lung 79.7% | HOP-62 NSCLC 65.2% | NCI-H460 lung 89.8% | HOP-92 NSCLC 60.3% | NCI-H522 lung 89.3% | A549/ATCC NSCLC 90.9% | 786-0 renal 83.3% | COLO 205 colon 97.2%

COc1cc2nccc(Oc3ccc(NC(=O)C4(C(=O)Nc5ccc(F)cc5)CC4)cc3)c2cc1OC
inactive: NCI-H23 lung 14.4% | NCI-H226 lung 11.7% | NCI-H322M lung 12.1% | NCI-H522 lung 11.4% | 786-0 renal 13.1%
active: HOP-62 NSCLC 9.04% | NCI-H460 lung 6.12% | HOP-92 NSCLC -36.9% | A549/ATCC NSCLC 2.35% | COLO 205 colon -44.7%

COc1ccc(CCCc2c3[n+](cc4c(OC)c(OC)ccc24)CCc2cc4c(cc2-3)OCO4)cc1
inactive: NCI-H23 lung 47.4% | NCI-H226 lung 88.4% | NCI-H322M lung 96.1% | HOP-62 NSCLC 78.6% | NCI-H460 lung 52.4% | HOP-92 NSCLC 77.8% | NCI-H522 lung 38.7% | A549/ATCC NSCLC 61.2% | 786-0 renal 92.2%
active: COLO 205 colon -11.2%

COc1cnc2c(c1)C(=O)c1c-2n(CCCn2ccnc2)c(=O)c2cc(Cl)ccc12
inactive: NCI-H322M lung 22.4% | HOP-92 NSCLC 31.8% | NCI-H522 lung 12.3% | A549/ATCC NSCLC 17.4% | COLO 205 colon 11.1%
active: NCI-H23 lung -1.2% | NCI-H226 lung 6.75% | HOP-62 NSCLC -16.7% | NCI-H460 lung 1.24% | 786-0 renal -17.9%

COC(=O)[C@H](Cc1ccccc1)NC(=O)[C@@H](OC)[C@@H]1Cc2cc3cc(OC4CC(OC5CC(O)C(O)C(C)O5)C(O)C(C)O4)c(C)c(O)c3c(O)c2C(=O)[C@H]1OC1CC(OC2CC(OC3CC(C)(O)C(O)C(C)O3)C(O)C(C)O2)C(O)C(C)O1 (stereo not given in full)
active: NCI-H23 lung -28.5% | NCI-H226 lung -33% | NCI-H322M lung 7.54% | HOP-62 NSCLC 4.37% | NCI-H460 lung 4.92% | HOP-92 NSCLC -17.5% | NCI-H522 lung -30.7% | A549/ATCC NSCLC 6.81% | 786-0 renal 0.647% | COLO 205 colon -36.7%

COc1ccc(Br)cc1NC(=O)Nc1cccc2c1ccn2Cc1ccnc(N)c1
inactive: NCI-H23 lung 55.1% | NCI-H226 lung 22.2% | NCI-H322M lung 32.7% | NCI-H460 lung 14.6% | A549/ATCC NSCLC 18.9% | 786-0 renal 31.2%
active: HOP-62 NSCLC -44.7% | HOP-92 NSCLC -7.4% | NCI-H522 lung -50.9% | COLO 205 colon -57.5%

COc1cc(CCc2cc(NC(=O)c3ccc(N4C[C@@H](C)N[C@@H](C)C4)cc3)n[nH]2)cc(OC)c1
inactive: NCI-H23 lung 40.1% | NCI-H226 lung 46.1% | NCI-H322M lung 22.7% | HOP-62 NSCLC 38.1% | NCI-H460 lung 24.6% | HOP-92 NSCLC 54.4% | NCI-H522 lung 40.4% | A549/ATCC NSCLC 37.4% | 786-0 renal 38.6%
active: COLO 205 colon 9.19%

COc1cc2ncnc(Nc3ccc(O)cc3)c2cc1OC
inactive: NCI-H23 lung 104% | NCI-H226 lung 95.2% | NCI-H322M lung 12.4% | HOP-62 NSCLC 86.5% | NCI-H460 lung 103% | HOP-92 NSCLC 78% | NCI-H522 lung 11% | A549/ATCC NSCLC 45.8% | 786-0 renal 83.4% | COLO 205 colon 115%

COc1cc(-c2cc(-c3ccc(Nc4ccnc5cc(Cl)ccc45)cc3)nc(N3CCOCC3)n2)cc(OC)c1OC
inactive: NCI-H226 lung 92.3% | NCI-H322M lung 28.9% | HOP-92 NSCLC 85.8% | COLO 205 colon 32.4%
active: NCI-H23 lung 0.48% | HOP-62 NSCLC -39.1% | NCI-H460 lung -43.9% | NCI-H522 lung -23.7% | A549/ATCC NSCLC -30.7% | 786-0 renal -65.5%

Cc1nc2ccc(-n3ncc(C(=O)c4cc5ccccc5[nH]4)c3N)cc2[nH]1
active: NCI-H460 lung 5.14%
inactive: NCI-H23 lung 74% | NCI-H226 lung 48.4% | NCI-H322M lung 86.5% | HOP-62 NSCLC 55.9% | HOP-92 NSCLC 74.8% | NCI-H522 lung 36.5% | A549/ATCC NSCLC 36.9% | 786-0 renal 55.2% | COLO 205 colon 38.7%

O=C(NCCO)Nc1ccc(-c2nc(N3CCOCC3)c3cccn3n2)cc1
inactive: NCI-H23 lung 18.2% | NCI-H322M lung 18% | NCI-H522 lung 10.1%
active: NCI-H226 lung 6.97% | HOP-62 NSCLC -0.0166% | NCI-H460 lung 8.21% | HOP-92 NSCLC -21.4% | A549/ATCC NSCLC 2.7% | 786-0 renal -5.56% | COLO 205 colon -7.82%

Cn1cc(-c2cnn3c(N)c(Br)c([C@@H]4CCCNC4)nc23)cn1
inactive: NCI-H23 lung 39.6% | NCI-H226 lung 60% | NCI-H322M lung 48.2% | HOP-62 NSCLC 28.8% | NCI-H460 lung 35% | HOP-92 NSCLC 54.6% | NCI-H522 lung 28.4% | A549/ATCC NSCLC 41.5% | 786-0 renal 37% | COLO 205 colon 14.3%

CC(C)(C)CC(C)(C)Nc1c(-c2c(O)c3ccccc3oc2=O)nc2c(Cl)cc(C(F)(F)F)cn12
inactive: NCI-H23 lung 103% | NCI-H226 lung 97.5% | NCI-H322M lung 94% | HOP-62 NSCLC 92.5% | NCI-H460 lung 107% | HOP-92 NSCLC 87.7% | NCI-H522 lung 81.4% | A549/ATCC NSCLC 85.5% | 786-0 renal 97% | COLO 205 colon 112%
